# Data reported in PubChem BioAssay AID1814 (Broad Institute, 2009).
# Hit rate of the full screen: of about 300,000 compounds, about 22,000 (7.3%) were called active. Roughly 2% stayed inconclusive and do not appear here. This is one part of a sample in which actives are shown more often than they occur. Unmarked numbers belong to inactive results. Cut-off read from the data, not from the text of the source: active = activity score below about -60%; inconclusive = mostly about -28% to -61%; inactive = positive scores.
# Experiment: Activators via SNCA 5'UTR binding, MLPCN (AID 1814)
# Settings: alpha-synuclein 5'UTR reporter, activators screen; hits give low values; tested at 7.5 µM
row,SMILES,activity score
1,CCC(=O)Nc1nc2ccccc2n1Cc1ccccc1C,65.5%
2,Cc1ccc2nc(/C(C#N)=C\c3ccc(OC(=O)c4cccs4)cc3)[nH]c2c1,-283% (active)
3,CC1CCCC(NC(=O)c2cccc(N3CCCC3=O)c2)C1C (stereo unspecified),-74.5% (active)
4,Cc1nn(-c2ccccc2)c(Cl)c1/C=C/C(=O)c1ccc(O)cc1,-125% (active)
5,CC[n+]1cc(C)ccc1/C=C/c1ccc(N(C)C)cc1,90.6%
6,Cc1ccc(NC(=O)c2cc3ccccc3o2)cc1,-123% (active)
7,CCOc1ccc(NC(=O)Nc2cc(C)ccc2OC)cc1,-78.4% (active)
8,Clc1cccc(-c2nc3nc4ccccc4nc3n2Cc2ccco2)c1,-77.2% (active)
9,COc1ccccc1-c1cc(C(=O)N2CCCCC2)no1,-93.5% (active)
10,O=c1oc2cc(O)ccc2cc1-c1ccc(F)cc1,-115% (active)
11,CC1CCN(C(=S)c2ccc(-c3ccc(Cl)cc3Cl)o2)CC1,-91.3% (active)
12,COc1ccc(N2CCN(C(=O)c3cccs3)CC2)cc1,-69.4% (active)
13,Oc1ccc(Br)cc1/C=N/Nc1ccccn1,66.4%
14,O=C(NCc1ccccn1)c1cc2ccccc2oc1=O,-79.8% (active)
15,O=C(NC1=NCCS1)c1ccc(Cl)s1,-112% (active)
16,O=C(Nc1ccn(Cc2ccccc2)n1)c1cccc(F)c1,-95.8% (active)
17,O=C(c1ccco1)N1CCN(C(=O)c2cc(-c3ccccc3F)no2)CC1,-156% (active)
18,CCC(=O)/C(=C(/O)c1ccccc1)c1nc2ccccc2[nH]1,-69% (active)
19,CS(=O)(=O)N1CCc2cc(C(=O)Nc3ccccc3Br)ccc21,-124% (active)
20,C/C(=N\NC(=O)c1ccc(C)cc1)C1C(=O)c2ccccc2C1=O,-78.5% (active)
21,COC(=O)c1ccc(-n2cnc3ccccc32)nc1,-117% (active)
22,Cc1nn(C(=O)c2ccoc2C)c(N)c1-c1ccccc1,-109% (active)

row,SMILES,activity score
1,CC(=O)c1sc(N/N=C/c2ccc(C(C)C)cc2)nc1C,-149% (active)
2,CCn1c2ccccc2c2cc(NC(=O)C/C(C)=N/NC(=O)c3ccccc3N)ccc21,-110% (active)
3,COc1ccc(S(=O)(=O)N2CCCC(C(=O)Nc3ccc(NC(=O)c4ccccn4)cc3)C2)cc1 (stereo unspecified),-87.5% (active)
4,CN(C)c1ccc(/C=C/C(=O)c2ccc(O)cc2)cc1[N+](=O)[O-],-203% (active)
5,Cc1nc2sc(C(=O)c3ccccc3)c(N)c2c2c1CCCC2,-156% (active)
6,NS(=O)(=O)c1ccc(N=Nc2c(O)[nH]c3ccc(Br)cc23)cc1,-119% (active)
7,O=C(CC1SCCNC1=O)Nc1ccc(Cl)c(Cl)c1 (stereo unspecified),-77.7% (active)
8,O=[N+]([O-])c1ccc2c(c1)Nc1nc3ccccc3nc1N2,-94.2% (active)
9,COc1ccc(Nc2nc(-c3ccccc3)cs2)cc1,-137% (active)
10,Cc1cccc(NC(=S)NC(=O)c2ccc(Br)o2)c1,-131% (active)
11,CC(=O)Oc1ccc(C(=O)Nc2nccs2)cc1,-98% (active)
12,Cc1ccc(OCc2cc(C(=O)N(C)CCc3ccccc3)no2)cc1C,-115% (active)
13,N/C(=N\OC(=O)Cc1ccc([N+](=O)[O-])cc1)c1ccccn1,-161% (active)
14,C/C(=N\Nc1ncc(Cl)cc1Cl)c1ccc(S(=O)(=O)NCc2ccco2)cc1,-141% (active)
15,Cc1cc2c(C)nc(N/N=C/c3ccccc3)nc2o1,-123% (active)
16,c1ccc(CCc2nc(-c3ccncc3)no2)cc1,-99% (active)
17,CN1CCN(CCCNC(=O)c2ccc(/C=C3\Oc4ccccc4N(Cc4ccc(Cl)cc4)C3=O)cc2)CC1,96.5%
18,Cc1ccc2cc(/C=N/Nc3ccc(C(=O)O)cc3)c(Cl)nc2c1,-167% (active)
19,Cc1c(NC(=O)c2cc(-c3ccc(Cl)s3)nc3ccccc23)c(=O)n(-c2ccccc2)n1C,-105% (active)
20,CCOC(=O)c1sc(=NC(=O)/C=C/c2cccs2)n(C)c1C,-201% (active)
21,O=C(Nc1ncccc1O)c1ccc(C(=O)c2ccccc2)cc1,-507% (active)
22,O=C1NC(c2ccncc2)Nc2sc3c(c21)CCCC3 (stereo unspecified),-66.2% (active)

row,SMILES,activity score
1,O=C(Nc1ccc(N2CCOCC2)nc1)c1c(F)cccc1F,-91.2% (active)
2,O=C(NCCOc1cccnc1)c1ccc(OC2CCN(Cc3ccccn3)CC2)cc1,95.3%
3,CSCCNC(=O)c1ccc2nc(Cc3ccccc3F)oc2c1,-130% (active)
4,Cc1ccc(-c2nc(-c3cccnc3)sc2CC(=O)Nc2ccc(C)c(Cl)c2)cc1,54.1%
5,CCOC(=O)/C(C#N)=C/c1ccc(N2CCCCC2)cc1,-72.9% (active)
6,CC(=O)c1ccc(NC(=S)NC(=O)CC(C)C)cc1,-98.8% (active)
7,CCCC1(C(=O)OC)NC(c2ccco2)C2C(=O)N(C)C(=O)C21 (stereo unspecified),27.8%
8,Cc1cccc(OC(=O)c2sc3ncn(C)c(=O)c3c2C)c1,-210% (active)
9,COc1ccc(OC)c(C2C3=C(N=c4s/c(=C\c5cccc(O)c5)c(=O)n42)c2ccccc2CC3)c1 (stereo unspecified),58.4%
10,O=C(CCc1ccccc1)Nc1ncc([N+](=O)[O-])s1,-165% (active)
11,COc1ccc(-c2cc(C(=O)NC(Cc3c[nH]c4ccccc34)C(=O)O)c(C)o2)cc1OC (stereo unspecified),-104% (active)
12,Cc1cccc(NC(=O)c2cccc(C(F)(F)F)c2)c1,-71.9% (active)
13,O=c1c2c(nc3cc(-c4cccc(Cl)c4)[nH]n13)CCCC2,18.5%
14,CCc1cc2c(=O)c(-c3ccon3)c(N)oc2cc1OC,-160% (active)
15,Cc1c(C(=O)Nc2ccccn2)oc2ccc(Br)cc12,-122% (active)
16,Clc1cccc(Cl)c1Cn1nnc(-c2cccs2)n1,-162% (active)
17,COc1ccc(-c2nnc(SCc3cccnc3)o2)cc1,-128% (active)
18,Cc1cc(NC(=O)c2ccc(F)cc2)ccc1NC(=O)c1ccco1,-63.3% (active)
19,C=CCN(C(=O)Nc1ccc2c(c1)nc(C)n2C)c1ccccc1,-71.4% (active)
20,COc1cc(NC(=S)N2CCCC(C)C2)c(OC)cc1Cl (stereo unspecified),-79% (active)
21,CCN(CC)c1ccc(/C=N/NC(=O)c2cnccn2)c(O)c1,72.3%
22,C=CCN(C(=O)Nc1ccc2oc(C)nc2c1)c1ccccc1,-65.8% (active)

row,SMILES,activity score
1,Cc1ccc2nc(-c3ccncc3)cc(C(=O)Nc3ccc(OC(F)F)cc3)c2c1,67.6%
2,COC(=O)CCC(=O)N1CCCC(CO)(Cc2ccccc2)C1 (stereo unspecified),-124% (active)
3,C=C(C)C(=O)O[C@H]1C/C(C)=C\C(=O)/C=C(\C)[C@H](O)[C@@H]2OC(=O)C(=C)[C@@H]21,-250% (active)
4,CCOC(=O)C1(Cc2ccccc2C(F)(F)F)CCN(C(=O)c2cc(C)n(C)n2)CC1,-117% (active)
5,COc1ccc(CC(=O)N/N=C(\C)c2ccccn2)cc1,77.7%
6,CN(C)S(=O)(=O)N1CCC(Oc2cccc(C(=O)NCCCC3CCCC3)c2)CC1,-70.6% (active)
7,CCn1c(=N)n(CC(=O)c2cccc(OC)c2)c2ccccc21,-124% (active)
8,Cc1ccc(-c2csc(NC(=O)c3cccs3)n2)cc1,-239% (active)
9,COc1ccc(OC)c(/C(C)=N\NC(=O)c2cc3cc(Cl)ccc3n2C)c1,-215% (active)
10,Clc1ccc(Nc2ccc3ccccc3n2)cc1,-61.9% (active)
11,COc1ccc(NC(=O)CCS(=O)(=O)c2cc3c(cc2Cl)NC(=O)CO3)cc1OC,-91.8% (active)
12,COc1ccc2oc(C(=O)NCc3ccco3)c(C)c2c1,-92.6% (active)
13,O=C1c2ccccc2C(=O)c2c1cccc2N1CCN(CCO)CC1,-64.5% (active)
14,Cc1ccc(-c2csc(-c3cc(C)on3)n2)cc1,-149% (active)
15,CCOC(=O)C1(Cc2ccccc2C)CCCN(C(=O)c2ccc(COC)o2)C1 (stereo unspecified),-84.1% (active)
16,O=C(COc1ccccc1)Nc1nonc1NC(=O)COc1ccccc1,-62.2% (active)
17,Cc1ccc(/C=N/NC(=O)CSc2nc3ccccc3o2)cc1,-108% (active)
18,O=C(Nc1ccccc1)c1ccc2c(c1)OCO2,-148% (active)
19,Cc1cccc(CS(=O)(=O)c2ncc(Cl)c(C(=O)Nc3ccc(F)cc3)n2)c1,59.7%
20,CCCOc1cccc(C(=O)Nc2nnn(CCC)n2)c1,-87.6% (active)
21,Cc1csc(NC(=O)C2=COCCO2)n1,-132% (active)
22,COc1ccc(-c2csc(Cc3nc(O)cs3)n2)cc1,-207% (active)

row,SMILES,activity score
1,Cc1ccc2nc(-c3ccc(SCC(=O)Nc4cc(C)on4)nc3)[nH]c2c1,-160% (active)
2,CC(=O)NCC(=O)N1CCC(n2nccc2NC(=O)CCCc2ccccc2)CC1,-67.3% (active)
3,C/C(=N\Nc1ncc(Cl)cc1Cl)c1cccs1,-91.6% (active)
4,CC(C)=CCc1c(O)c(CC=C(C)C)c2occ(-c3ccc(O)cc3)c(=O)c2c1O,-75.6% (active)
5,COc1ccc2c(c1)CCc1cn3ncc(C#N)c3nc1-2,68.1%
6,O=C1c2ccccc2NC(c2ccccc2O)N1NS(=O)(=O)c1ccccc1 (stereo unspecified),-64.1% (active)
7,O=C(CSc1nnnn1C1CCCC1)N1CCCCC1,-88% (active)
8,Cc1ccccc1Nc1nc(-c2cccnc2)cs1,-179% (active)
9,COc1ccc(C2=NN(C(=O)c3ccccc3C(=O)O)C(c3ccccc3O)C2)cc1 (stereo unspecified),-171% (active)
10,Cc1cccc(-n2c(C)cc(/C=N\NC(=O)c3cccs3)c2C)c1,-62.2% (active)
11,CC(C)C(=O)Nc1ccc2c(c1)oc1ccccc12,-225% (active)
12,CCNc1nc(-c2cc3ccccc3o2)cs1,-187% (active)
13,CCOC(=O)c1ccc(NC(=O)c2cccnc2)cc1,-77.6% (active)
14,O=C(CSCc1ccc(Cl)cc1)N1CCCCC1,-102% (active)
15,CC1Cc2ccccc2N1C(=O)CSc1nc2ccccc2o1 (stereo unspecified),-87.9% (active)
16,Cc1nc(C)c(-c2csc(NCCc3ccccc3)n2)s1,-84.7% (active)
17,O=C(Nc1ccccc1)c1ccccc1NC(=O)C(F)(F)F,-85.9% (active)
18,C(=N\Nc1ccc2ccccc2n1)/c1ccc2c(c1)OCO2,88.2%
